This is one part of a sample in which hits are shown more often than they occur.
DT40 TDP1 CPT: growth inhibition of DT40 Tdp1-/-;hTDP1 cells with camptothecin (screen for TDP1 inhibitors); chicken DT40 Tdp1-/-;hTDP1 cells + 20 nM CPT, ATP luminescence, 48 h; Potency, µM (series often up to 46.2 µM), for inactives: top-dose activity change, negative = growth inhibition, most hits filed as inhibitors; hit rate 12% among 420,000; AID 686979; note: potency is the fitted concentration of half-maximal effect; nearly all actives have a fitted effect of over 55% in size
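Cell growth measured by CellTiter-Glo luminescence after a minimum 48 h, 37 C compound exposure with 20 nM CPT in Tdp1-knockout DT40 cells stably expressing hTDP1, seeded 400/well; qHTS titration format.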
HT1080 IDH1KD tx: toxicity to HT-1080 IDH1 knockdown cells (counter line) | HT-1080 IDH1 knockdown viability, ATP luminescence, 48 h | Potency, µM (titrated, usually from 46.1 µM), inactives show top-dose activity, negative = toxicity, hits mostly cytotoxic | hit rate 2% among 360,000 | AID 686971;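 note: potency is the fitted concentration of half-maximal effect; 0% = DMSO wells and -100% = cell-free medium wells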
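HT-1080-IDH1KD cells (IDH1 knocked down), 750/well in RPMI with 5% FBS, treated with compound 48 h at 37 degrees C. Viability by CellTiter-Glo luminescence, normalised to DMSO and no-cell wells; concentration-response curves classed.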
ALOX12 inh: inhibitors of human 12S-lipoxygenase ALOX12. hit rate 1.1% among 580,000. purified 12hLO, xylenol orange hydroperoxide absorbance. Potency, µM (doses to about 108 µM), without a hit: at the highest dose activity change, negative = inhibition, hits mostly inhibitors. AID 1671190; note: potency is the fitted concentration of half-maximal effect
Target sequence (P18054 whole entry, looked up): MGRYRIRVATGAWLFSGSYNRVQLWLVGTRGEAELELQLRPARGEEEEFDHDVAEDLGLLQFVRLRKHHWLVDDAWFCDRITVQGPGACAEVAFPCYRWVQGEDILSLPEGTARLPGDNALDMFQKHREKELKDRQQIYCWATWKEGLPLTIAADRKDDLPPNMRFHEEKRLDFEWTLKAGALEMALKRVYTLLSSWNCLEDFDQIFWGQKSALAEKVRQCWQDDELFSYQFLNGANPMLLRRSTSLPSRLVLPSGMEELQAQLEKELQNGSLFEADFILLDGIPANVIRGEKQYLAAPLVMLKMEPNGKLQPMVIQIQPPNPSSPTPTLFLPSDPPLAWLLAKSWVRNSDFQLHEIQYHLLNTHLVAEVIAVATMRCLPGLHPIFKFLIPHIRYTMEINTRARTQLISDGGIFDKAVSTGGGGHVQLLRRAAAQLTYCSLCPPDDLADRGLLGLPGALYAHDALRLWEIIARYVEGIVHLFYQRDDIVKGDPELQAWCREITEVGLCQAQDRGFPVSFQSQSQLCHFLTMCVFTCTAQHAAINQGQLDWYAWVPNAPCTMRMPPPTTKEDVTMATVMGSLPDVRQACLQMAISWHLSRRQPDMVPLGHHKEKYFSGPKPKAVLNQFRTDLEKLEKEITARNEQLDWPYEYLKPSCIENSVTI
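Purified human 12hLO (150 nM final) in 25 mM Hepes, 0.01% Triton X-100, pH 7.0 was preincubated 15 min at room temperature with compound. Then 40 uM arachidonic acid was added, 30 min. Hydroperoxide was read by Fe-XO absorbance ratio 573/405 nm.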
IL-1B inflam inh: blocks inflammasome-driven IL-1 beta release; THP-1 LPS/ATP IL-1B secretion, AlphaLISA, 16 h; hits give low values; activity change, % at 57.5 µM; hit rate 4.7% among 360,000; AID 743279; in the data active = activity change below about -50%; inconclusive = mostly about -30% to -49%
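Secreted IL-1B measured by AlphaLISA bead assay after 16 h compound exposure of THP-1 cells; compounds (final up to 57.5 uM) added 1 h before LPS (250 ng/mL) and ATP (1.25 mM) stimulation; lower signal means less secretion.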
HT1080NT lethal: kills 2HG-producing HT-1080-NT fibrosarcoma cells; hit rate 1.6% among 360,000; Potency, µM (series often up to 46.1 µM), without a hit: at the highest dose activity, negative = less viability, hits mostly cytotoxic; HT-1080-NT fibrosarcoma viability, CellTiter-Glo ATP luminescence, 48 h;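 note: NT is the 2HG producing partner of a matched IDH1 knockdown line; potency is the fitted concentration of half-maximal effect; 0% = DMSO-treated cells and -100% = media-only wells without cells; nearly all actives have a fitted effect of over 55% in size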
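Read-out is CellTiter-Glo luminescence after 10 minutes at room temperature, following 48 hours' compound treatment of HT-1080-NT cells (750 cells/well, RPMI, 5% FBS, 37 degrees C).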
DT40 TDP1 no CPT: qHTS for Inhibitors of human tyrosyl-DNA phosphodiesterase 1 (TDP1): qHTS in cells in absence of CPT; DT40 Tdp1-/- hTDP1 cells, no CPT, ATP luminescence, 48 h; Potency, µM (highest dose often 46.2 µM), for the others: top-dose activity change, negative = growth inhibition, most hits filed as inhibitors; hit rate 15% among 420,000; AID 686978, 2013; note: potency is the fitted concentration of half-maximal effect; nearly all actives have a fitted effect of over 55% in size
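Seeded 400 DT40-hTDP1 cells/well (vehicle DMSO, no 20 nM CPT); pinned compounds; ≥48 hr at 37 °C; CellTiter-Glo luminescence as viability measure.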
* = called active by the depositor; [ ] = dose if it differs, or a comment. Unless noted, calls come from the whole dose curve; as a rule, active = well fitted curve in the direction sought with a large enough effect; inconclusive = small, poorly fitted or top-dose-only effect, or another doubt; inactive = no such curve, though single readings can be large; an effect the other way counts as inactive or inconclusive. Unless noted, % is set by controls: 0 for no effect and ±100 for the full control effect.

Results for Brc1ccc(CSc2nc3ccccc3s2)cc1 ?
ALOX12 inh: -0.7%

What do the screens show for `CCCCc1cc(=O)oc2cc(OCC(=O)OCC)c(Cl)cc12`?
ALOX12 inh: -6.7%

What do the screens show for `O=C(O)c1[nH]c2ccccc2c1C(c1ccccc1)c1c(C(=O)O)[nH]c2ccccc12`?
DT40 TDP1 CPT: 18.1%; HT1080 IDH1KD tx: -1.0%; ALOX12 inh: 5.8%; IL-1B inflam inh: 35.8; HT1080NT lethal: 2.3%; DT40 TDP1 no CPT: 21.6%

What do the screens show for `CCC1CN(CCNC(=O)c2ccccc2-n2cccn2)Cc2cc(OC)ccc2O1` (configuration not stated)?
DT40 TDP1 CPT: -6.9%[9.04 µM]; ALOX12 inh: 13.9%; DT40 TDP1 no CPT: -1.2%

How did FC(F)(F)c1nc2ccccc2n2c(-c3c(Cl)cccc3Cl)nnc12 do in these assays?
DT40 TDP1 CPT: 25.9µM*; HT1080 IDH1KD tx: -5.3%; ALOX12 inh: -29.3%; IL-1B inflam inh: 18.2; HT1080NT lethal: -9.5%; DT40 TDP1 no CPT: 20.6µM*

How did O=c1oc2ccccc2c(NC2CCCC2)c1NS(=O)(=O)c1ccc(Cl)s1 do in these assays?
ALOX12 inh: -0.8%

Results for CN(Cc1cnccn1)Cc1nc(Cc2ccccc2Cl)no1 ?
DT40 TDP1 CPT: -8.3%; HT1080 IDH1KD tx: 19.2%; ALOX12 inh: 8.1%; IL-1B inflam inh: 19.2; HT1080NT lethal: 9.9%; DT40 TDP1 no CPT: -8.4%

Results for CC(C)(C)c1cc(C(=O)NC2CC2)n(Cc2ccc(F)cc2)n1 ?
DT40 TDP1 CPT: -20.4%; HT1080 IDH1KD tx: 3.8%; ALOX12 inh: 0.0%; IL-1B inflam inh: -3.9; HT1080NT lethal: 1.9%; DT40 TDP1 no CPT: -10.8%

What do the screens show for `CCC(=O)N1CCN(c2ccc(NC(=O)c3ccc([N+](=O)[O-])o3)cc2Cl)CC1`?
DT40 TDP1 CPT: 0.82µM*; HT1080 IDH1KD tx: 7.31µM*; ALOX12 inh: inconclusive; IL-1B inflam inh: -107.0*; HT1080NT lethal: 11.6µM*; DT40 TDP1 no CPT: 5.17µM*

Results for CCc1nc2ccc(C(=O)NCc3ccc(OC)cc3)cn2c1N(CCC(C)C)CCN(C)C ?
DT40 TDP1 CPT: inconclusive; HT1080 IDH1KD tx: inconclusive; ALOX12 inh: -4.0%; IL-1B inflam inh: -14.7; HT1080NT lethal: inconclusive; DT40 TDP1 no CPT: 16.4µM*

Results for CCOc1cc2c3c(c1)C(C)CC(C)(C)N3C(=O)C2=O (configuration not stated) ?
DT40 TDP1 CPT: inconclusive; HT1080 IDH1KD tx: 3.3%; ALOX12 inh: -12.6%; IL-1B inflam inh: -14.8; HT1080NT lethal: 4.9%; DT40 TDP1 no CPT: 18.4µM*

How did COc1ccc(OC)c(C(=O)Cn2c3[n+](c4ccc(C(F)(F)F)cc42)CCCCC3)c1 do in these assays?
DT40 TDP1 CPT: 5.17µM*; HT1080 IDH1KD tx: 23.3%; ALOX12 inh: -5.0%; IL-1B inflam inh: -5.3; HT1080NT lethal: 0.6%; DT40 TDP1 no CPT: 5.8µM*

How did CSc1nnc2c3ccccc3n(CCc3ccccc3)c2n1 do in these assays?
DT40 TDP1 CPT: 7.31µM*; HT1080 IDH1KD tx: inconclusive; ALOX12 inh: -11.7%; IL-1B inflam inh: 0.0; HT1080NT lethal: -16.0%; DT40 TDP1 no CPT: 16.4µM*

Results for Cn1ccnc1SCC(=O)Nc1cccc(C(F)(F)F)c1 ?
DT40 TDP1 CPT: -2.1%; HT1080 IDH1KD tx: 17.0%; ALOX12 inh: 12.3%; IL-1B inflam inh: -4.5; HT1080NT lethal: -7.4%; DT40 TDP1 no CPT: -0.1%

What do the screens show for `COc1ccccc1NC(=O)CN1C(=O)c2cccc3cccc1c23`?
DT40 TDP1 CPT: inconclusive; ALOX12 inh: -20.4%; DT40 TDP1 no CPT: 18.4µM*

What do the screens show for `COc1cc(/C=N/Nc2ccccc2)ccc1O`?
DT40 TDP1 CPT: 0.8%; HT1080 IDH1KD tx: 20.6µM*; ALOX12 inh: inconclusive; IL-1B inflam inh: 21.3; HT1080NT lethal: inconclusive; DT40 TDP1 no CPT: -2.3%

What do the screens show for `O=C(COc1nsnc1N1CCOCC1)Nc1ccc([N+](=O)[O-])cc1`?
DT40 TDP1 CPT: 29.1µM*; HT1080 IDH1KD tx: 10.8%; ALOX12 inh: -2.8%; IL-1B inflam inh: -12.9; HT1080NT lethal: 26.7%; DT40 TDP1 no CPT: 23.1µM*

What do the screens show for `O=C(c1ccc2ncsc2c1)N(Cc1ccco1)Cc1cccs1`?
ALOX12 inh: -0.5%

Results for O=C(NS(=O)(=O)N1CCOCC1)C1=C(N2CCCC2)COC1=O ?
DT40 TDP1 CPT: 4.2%; HT1080 IDH1KD tx: 5.8%; ALOX12 inh: 6.2%; IL-1B inflam inh: 6.9; HT1080NT lethal: 5.0%; DT40 TDP1 no CPT: -7.7%

Results for Clc1cccc(-c2csc(NC3CC3)n2)c1 ?
ALOX12 inh: -26.4%

What do the screens show for `Cc1cccc(N2CCN(C(c3ccccc3)c3nnnn3C(C)(C)C)CC2)c1C` (configuration not stated)?
DT40 TDP1 CPT: inconclusive; HT1080 IDH1KD tx: 1.8%; ALOX12 inh: 10.0%; IL-1B inflam inh: -12.4; HT1080NT lethal: 6.6%; DT40 TDP1 no CPT: 23.1µM*

Results for COCCn1c(SCC(=O)Nc2cccc(C(F)(F)F)c2)nc2ccsc2c1=O ?
ALOX12 inh: -28.1%

How did CCN(CC)S(=O)(=O)c1ccc(N2CCN(c3cccc(OC)c3)CC2)c([N+](=O)[O-])c1 do in these assays?
DT40 TDP1 CPT: 13µM*; HT1080 IDH1KD tx: inconclusive; ALOX12 inh: 10.1%; IL-1B inflam inh: -13.0; HT1080NT lethal: -3.3%; DT40 TDP1 no CPT: 8.2µM*

What do the screens show for `O=C1CCCN1CCCNC(=S)Nc1ccccc1`?
DT40 TDP1 CPT: 7.4%; HT1080 IDH1KD tx: 10.0%; ALOX12 inh: 28.2µM*; IL-1B inflam inh: 13.9; HT1080NT lethal: -1.5%; DT40 TDP1 no CPT: 0.8%

Results for CC(C)=CCOc1ccc2c(C)c(CCC(=O)N3C[C@H]4C[C@@H](C3)c3cccc(=O)n3C4)c(=O)oc2c1C ?
ALOX12 inh: 8.5%

Results for Cc1ccc(S(=O)(=O)N(C)c2ccc(OCC(=O)Nc3nc(-c4ccccc4)cs3)cc2)cc1 ?
DT40 TDP1 CPT: 16.4µM*; HT1080 IDH1KD tx: 2.0%; ALOX12 inh: -9.4%; IL-1B inflam inh: 32.6; HT1080NT lethal: 6.6%; DT40 TDP1 no CPT: 13µM*
